Measurements as given in PubChem BioAssay (NCI).
The panel holds about 79,000 compounds, 15% with a hit somewhere; the sample as a whole holds those more often. Activity calls are given as the source filed them. Rule as the data show it: active = growth inhibition above about 70%; inactive = the rest.

Experiments:
[1] = NCI Yeast Anticancer Drug Screen. Data for the rad52 strain (AID 147);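 also: 0% = growth of vehicle-treated control cultures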; settings: S. cerevisiae rad52 mutant growth inhibition, stronger effect = higher value
How it was run: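 Inhibition of yeast growth, referenced to vehicle controls, was the measured output for a strain with defective DNA damage repair.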

[2] = NCI Yeast Anticancer Drug Screen. Data for the wt1 strain (AID 149);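 also: 0% = growth of vehicle-treated wt1 cultures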; settings: S. cerevisiae wt1 strain (SPY 50644) growth inhibition, stronger effect = higher value
How it was run: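 Using yeast strain wt1, compound-induced growth inhibition was determined against vehicle-treated cultures.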

[3] = NCI Yeast Anticancer Drug Screen. Data for the rad50EPP+ strain (AID 151);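 also: 0% = growth of vehicle-treated control cultures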; settings: S. cerevisiae rad50 mutant strain, stronger effect = higher value
How it was run: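 Genetically defined yeast (rad50EPP+, DNA damage repair alteration) is grown with compound, and inhibition of growth is expressed relative to vehicle-treated controls.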

[4] = NCI Yeast Anticancer Drug Screen. Data for the rad50 strain (AID 155);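 also: 0% = growth of vehicle-only cultures of the same strain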; settings: S. cerevisiae rad50 strain growth inhibition, stronger effect = higher value
How it was run: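 Relative growth inhibition (compound vs vehicle) was measured in yeast with a defined repair-gene alteration.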

[5] = NCI Yeast Anticancer Drug Screen. Data for the mec2-1 strain (AID 157); settings: S. cerevisiae mec2-1 strain, stronger effect = higher value
How it was run: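 Each compound was tested on mec2-1 yeast, a strain altered in DNA damage repair or cell cycle control. Growth inhibition is reported relative to vehicle.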

[6] = NCI Yeast Anticancer Drug Screen. Data for the rad14 strain (AID 159);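 also: 0% = growth of vehicle-treated control cultures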; settings: S. cerevisiae rad14 strain growth inhibition, stronger effect = higher value
How it was run: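 Screen for anticancer potential: a yeast strain altered in DNA damage repair is grown with compound, and reduced growth is quantified against vehicle controls.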

[7] = NCI Yeast Anticancer Drug Screen. Data for the sgs1 mgt1 strain (AID 161);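 also: 0% = growth of cultures given vehicle only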; settings: S. cerevisiae sgs1 mgt1 strain, stronger effect = higher value
How it was run: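 Inhibition of yeast growth, normalised to vehicle-treated controls, is reported for a strain bearing genetic alterations in DNA damage repair.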

[8] = NCI Yeast Anticancer Drug Screen. Data for the CLN2oe strain (AID 163);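 also: 0% = growth of vehicle-only control cultures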; settings: S. cerevisiae CLN2oe strain, stronger effect = higher value
How it was run: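 First, the altered yeast strain was treated with each compound; second, its growth was measured; finally, inhibition was derived by comparison with vehicle controls.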

[9] = NCI Yeast Anticancer Drug Screen. Data for the cln2 rad14 strain (AID 165);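 also: 0% = growth equal to vehicle treated cultures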; settings: S. cerevisiae cln2 rad14 strain, stronger effect = higher value
How it was run: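 Test compounds were added to cln2 rad14 yeast cultures; inhibition of growth was then determined by comparison with vehicle treatment.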

[10] = NCI Yeast Anticancer Drug Screen. Data for the bub3 strain (AID 167); settings: S. cerevisiae bub3 mutant strain, stronger effect = higher value
How it was run: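 Screening used yeast with an engineered genetic alteration affecting cell cycle control. Compound-exposed cultures were compared with vehicle cultures, and reduced growth was taken as inhibition.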

[11] = NCI Yeast Anticancer Drug Screen. Data for the wt2 strain (AID 169);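 also: 0% = growth of vehicle-treated yeast cultures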; settings: S. cerevisiae wt2 strain growth inhibition, stronger effect = higher value
How it was run: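 The panel's yeast strains carry defined changes in DNA repair or cell cycle genes. Each strain is grown with compound, and growth loss is scored relative to vehicle.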

[12] = NCI Yeast Anticancer Drug Screen. Data for the mlh1 strain (AID 171);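 also: 0% = growth of vehicle-treated control cultures of the same strain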; settings: S. cerevisiae mlh1 strain growth inhibition, stronger effect = higher value
How it was run: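 Inhibition values reflect reduced yeast growth in the presence of compound, referenced to vehicle controls, using a strain chosen for its alteration in DNA repair or cell cycle control.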

[13] = NCI Yeast Anticancer Drug Screen. Data for the sgs1 strain (AID 173);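 also: 0% = growth of vehicle-only control cultures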; settings: S. cerevisiae sgs1 mutant, stronger effect = higher value
How it was run: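 Vehicle-treated cultures served as reference for growth inhibition of a yeast strain altered in DNA damage repair or cell cycle control after compound exposure.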

[14] = NCI Yeast Anticancer Drug Screen. Data for the mlh1 rad18 strain (AID 175); settings: S. cerevisiae mlh1 rad18 strain growth inhibition, stronger effect = higher value
How it was run: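 Inhibition values reflect reduced growth of mutant yeast versus vehicle-treated controls following compound exposure; the mutations affect DNA damage repair.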

[15] = NCI Yeast Anticancer Drug Screen. Data for the rad18 strain (AID 177); settings: S. cerevisiae rad18 mutant growth inhibition, stronger effect = higher value
How it was run: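 Steps: expose repair-mutant yeast to compound; measure growth; express as inhibition relative to vehicle control.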

[16] = at 5.0 µM (retest, dose inferred, filed as 0.5)
[17] = at 50.0 µM (retest, dose inferred, filed as 5.0)

Measured: growth inhibition

C=C(CCCO)[C@@H]1CC[C@@](C)(O)[C@H]1C
inactive: [1]; at 1.2 µM -7% | [1]; at 3.7 µM -9% | [1]; at 11.0 µM -13% | [1]; at 33.0 µM -8% | [1]; at 100.0 µM -12% | [2]; at 1.2 µM -25% | [2]; at 3.7 µM -33% | [2]; at 11.0 µM -29% | [2]; at 33.0 µM -34% | [2]; at 100.0 µM -35% | [3]; at 1.2 µM -38% | [3]; at 3.7 µM -32% | [3]; at 11.0 µM -54% | [3]; at 33.0 µM -38% | [3]; at 100.0 µM -48% | [4]; at 1.2 µM -5% | [4]; at 3.7 µM -7% | [4]; [16] 38% | [4]; at 11.0 µM -16% | [4]; at 33.0 µM -17% | [4]; at 50.0 µM 49% | [4]; at 100.0 µM -33% | [5]; at 1.2 µM -53% | [5]; at 3.7 µM -39% | [5]; [16] 44% | [5]; at 11.0 µM -48% | [5]; at 33.0 µM -41% | [5]; at 50.0 µM 68.2% | [5]; at 100.0 µM -34% | [6]; at 1.2 µM -51% | [6]; at 3.7 µM -43% | [6]; at 11.0 µM -37% | [6]; at 33.0 µM -35% | [6]; at 100.0 µM -56% | [7]; [16] -1% | [7]; [17] -9% | [7]; at 50.0 µM 55.5% | [8]; at 1.2 µM -24% | [8]; at 3.7 µM -13% | [8]; at 11.0 µM -27% | [8]; at 33.0 µM -25% | [8]; at 100.0 µM -35% | [9]; [16] 46% | [9]; [17] 28% | [9]; at 50.0 µM 9.15% | [10]; at 1.2 µM -17% | [10]; at 3.7 µM -6% | [10]; [16] 18% | [10]; at 11.0 µM -12% | [10]; at 33.0 µM -9% | [10]; [17] -1% | [10]; at 50.0 µM 55.5% | [10]; at 100.0 µM -12% | [11]; at 1.2 µM -30% | [11]; at 3.7 µM -27% | [11]; at 11.0 µM -33% | [11]; at 33.0 µM -30% | [11]; at 100.0 µM -23% | [12]; at 1.2 µM -20% | [12]; at 3.7 µM -23% | [12]; at 11.0 µM -39% | [12]; at 33.0 µM -31% | [12]; at 100.0 µM -48% | [13]; at 1.2 µM -35% | [13]; at 3.7 µM -28% | [13]; at 11.0 µM -31% | [13]; at 33.0 µM -29% | [13]; at 100.0 µM -39% | [14]; [16] 36% | [14]; at 50.0 µM 43.3% | [15]; at 1.2 µM -38% | [15]; at 3.7 µM -38% | [15]; at 11.0 µM -45% | [15]; at 33.0 µM -46% | [15]; at 100.0 µM -66%
active: [4]; [17] 90% | [5]; [17] 93% | [14]; [17] 87%

Oc1ccccc1N=Cc1ccc(Cl)cc1
active: [4]; at 100.0 µM 82% | [10]; at 11.0 µM 70% | [10]; at 33.0 µM 78% | [10]; [17] 73% | [10]; at 50.0 µM 71.5% | [10]; at 100.0 µM 81% | [15]; at 100.0 µM 87%
inactive: [1]; at 1.2 µM 5% | [1]; at 3.7 µM 10% | [1]; at 11.0 µM 20% | [1]; at 33.0 µM 29% | [1]; at 100.0 µM 39% | [2]; at 1.2 µM 14% | [2]; at 3.7 µM 12% | [2]; at 11.0 µM 10% | [2]; at 33.0 µM 15% | [2]; at 100.0 µM 17% | [3]; at 1.2 µM 6% | [3]; at 3.7 µM 21% | [3]; at 11.0 µM 35% | [3]; at 33.0 µM 52% | [3]; at 100.0 µM 59% | [4]; at 1.2 µM 9% | [4]; at 3.7 µM 54% | [4]; [16] 16% | [4]; at 11.0 µM 42% | [4]; at 33.0 µM 59% | [4]; [17] 26% | [4]; at 50.0 µM 32% | [5]; at 1.2 µM 17% | [5]; at 3.7 µM 16% | [5]; [16] -23% | [5]; at 11.0 µM 18% | [5]; at 33.0 µM 22% | [5]; [17] 24% | [5]; at 50.0 µM 29.1% | [5]; at 100.0 µM 40% | [6]; at 1.2 µM 5% | [6]; at 3.7 µM 5% | [6]; at 11.0 µM 11% | [6]; at 33.0 µM 20% | [6]; at 100.0 µM 34% | [7]; [16] 20% | [7]; [17] 24% | [7]; at 50.0 µM 25.6% | [8]; at 1.2 µM -4% | [8]; at 3.7 µM -2% | [8]; at 11.0 µM -1% | [8]; at 33.0 µM 1% | [8]; at 100.0 µM 9% | [9]; [16] 2% | [9]; [17] 14% | [9]; at 50.0 µM -9.8% | [10]; at 1.2 µM 33% | [10]; at 3.7 µM 55% | [10]; [16] 56% | [11]; at 1.2 µM 14% | [11]; at 3.7 µM 16% | [11]; at 11.0 µM 4% | [11]; at 33.0 µM 8% | [11]; at 100.0 µM 13% | [12]; at 1.2 µM 12% | [12]; at 3.7 µM 10% | [12]; at 11.0 µM 11% | [12]; at 33.0 µM 18% | [12]; at 100.0 µM 27% | [13]; at 1.2 µM 17% | [13]; at 3.7 µM 13% | [13]; at 11.0 µM 19% | [13]; at 33.0 µM 23% | [13]; at 100.0 µM 29% | [14]; [16] 41% | [14]; [17] 53% | [14]; at 50.0 µM 60.5% | [15]; at 1.2 µM 17% | [15]; at 3.7 µM 30% | [15]; at 11.0 µM 43% | [15]; at 33.0 µM 64%
